PubChem BioAssay (EPA / NIEHS)
Activity calls are given as the source filed them. Rule for the calls: active = hit-call score of the fitted dose curve at least 0.9, where 1 is the maximum; inactive = score below 0.9.

Assays:
[1] = ATG_M_32_CIS: Attagene CIS-FACTORIAL HepG2 Assay for M32 Transcription Factor (Internal Marker) (AID 2282949); conditions: HepG2 Attagene cis-factorial M32 reporter, mRNA; actives raise or lower the signal;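 note: background control marker of the multiplexed CIS panel rather than a real target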
In short: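 Transient MRTU transfection of HepG2; 24 h compound treatment; TriZol RNA, oligo(dT) RT, reporter PCR, 6-FAM primer extension, HpaI cut, CE. Gain/loss of signal vs DMSO.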

[2] = ATG_M_06_CIS: Attagene CIS-FACTORIAL HepG2 Assay for M06 Transcription Factor (Internal Marker) (AID 2282950); conditions: HepG2 Attagene CIS-FACTORIAL M06 internal marker reporter; actives raise or lower the signal
In short: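 Measured 24 h post-dosing in transiently transfected HepG2 cells, this internal-marker endpoint reports reporter mRNA via RT-PCR with fluorescent primer extension and capillary electrophoresis. DMSO served as negative control and baseline for bidirectional fitting.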

[3] = target: Hypoxia-inducible factor 1-alpha (Homo sapiens) (UniProt Q16665); experiment: ATG_HIF1a_CIS: Attagene CIS-FACTORIAL HepG2 Assay for human Hypoxia Inducible Factor 1 (HIF1A) (AID 2282951); conditions: HepG2 Attagene cis-factorial HIF1a reporter transcription; actives raise or lower the signal
Chain of Hypoxia-inducible factor 1-alpha (Homo sapiens) (Q16665 whole entry, looked up): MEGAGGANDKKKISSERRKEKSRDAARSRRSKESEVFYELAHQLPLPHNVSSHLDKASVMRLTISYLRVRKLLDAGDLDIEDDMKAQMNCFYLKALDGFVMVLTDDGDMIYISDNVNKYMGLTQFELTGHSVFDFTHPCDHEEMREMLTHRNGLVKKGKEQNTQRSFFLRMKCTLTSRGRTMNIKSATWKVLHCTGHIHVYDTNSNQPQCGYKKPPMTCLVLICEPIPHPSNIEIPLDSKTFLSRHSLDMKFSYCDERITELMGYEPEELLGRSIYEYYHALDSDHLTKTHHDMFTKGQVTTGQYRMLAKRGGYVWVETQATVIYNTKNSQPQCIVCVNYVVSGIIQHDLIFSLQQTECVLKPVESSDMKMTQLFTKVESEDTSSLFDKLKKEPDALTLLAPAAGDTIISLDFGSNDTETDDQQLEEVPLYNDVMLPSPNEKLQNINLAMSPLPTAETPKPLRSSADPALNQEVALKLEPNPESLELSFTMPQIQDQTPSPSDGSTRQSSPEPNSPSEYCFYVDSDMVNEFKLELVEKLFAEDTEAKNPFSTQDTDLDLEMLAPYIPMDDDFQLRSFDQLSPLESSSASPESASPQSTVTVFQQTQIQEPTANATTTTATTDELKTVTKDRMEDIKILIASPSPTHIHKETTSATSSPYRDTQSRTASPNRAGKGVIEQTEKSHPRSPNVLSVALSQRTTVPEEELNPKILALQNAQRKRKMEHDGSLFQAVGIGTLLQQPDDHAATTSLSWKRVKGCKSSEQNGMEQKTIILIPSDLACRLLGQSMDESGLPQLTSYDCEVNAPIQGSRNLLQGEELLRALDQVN
In short: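 Measures endogenous transcription-factor activity through cis-regulated reporter mRNA in HepG2. Cells dosed 24 h; transcripts quantified by RT-PCR with 6-FAM-labelled products separated by capillary electrophoresis; DMSO serves as negative control.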

[4] = target: Hepatocyte nuclear factor 6 (Homo sapiens) (UniProt Q9UBC0); experiment: ATG_HNF6_CIS: Attagene CIS-FACTORIAL HepG2 Assay for human Hepatocyte Nuclear Factor 6 (HNF6) (AID 2282952); conditions: HepG2 Attagene cis-factorial HNF6 reporter transcription; actives raise or lower the signal
Chain of Hepatocyte nuclear factor 6 (Homo sapiens) (Q9UBC0 whole entry, looked up, the tested form may be a part): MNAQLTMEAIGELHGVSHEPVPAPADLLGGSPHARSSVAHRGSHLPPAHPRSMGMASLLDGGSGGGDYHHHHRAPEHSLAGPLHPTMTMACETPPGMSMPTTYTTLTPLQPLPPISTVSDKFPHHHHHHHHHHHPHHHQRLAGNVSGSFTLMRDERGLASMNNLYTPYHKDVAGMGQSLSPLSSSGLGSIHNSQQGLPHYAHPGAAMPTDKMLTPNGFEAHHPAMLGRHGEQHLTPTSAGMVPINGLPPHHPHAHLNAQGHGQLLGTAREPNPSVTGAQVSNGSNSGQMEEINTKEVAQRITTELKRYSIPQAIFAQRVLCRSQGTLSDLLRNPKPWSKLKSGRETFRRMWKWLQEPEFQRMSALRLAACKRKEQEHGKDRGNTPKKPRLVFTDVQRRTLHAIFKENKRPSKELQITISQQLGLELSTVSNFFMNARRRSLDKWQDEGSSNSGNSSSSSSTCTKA
In short: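 First, HepG2 cells were transfected with the multiplexed cis reporter library and dosed with chemical for 24 h. Next, RNA was reverse-transcribed, PCR-amplified and fluorescently labelled. Finally, HpaI-digested fragments were read by capillary electrophoresis.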

[5] = target: Heat shock factor protein 1 (Homo sapiens) (UniProt Q00613); experiment: ATG_HSE_CIS: Attagene CIS-FACTORIAL HepG2 Assay for human Heat Shock Transcription Factor 1 (HSE) (AID 2282953); conditions: HepG2 HSE cis-reporter, Attagene RNA transcription; actives raise or lower the signal
Chain of Heat shock factor protein 1 (Homo sapiens) (Q00613 whole entry, looked up): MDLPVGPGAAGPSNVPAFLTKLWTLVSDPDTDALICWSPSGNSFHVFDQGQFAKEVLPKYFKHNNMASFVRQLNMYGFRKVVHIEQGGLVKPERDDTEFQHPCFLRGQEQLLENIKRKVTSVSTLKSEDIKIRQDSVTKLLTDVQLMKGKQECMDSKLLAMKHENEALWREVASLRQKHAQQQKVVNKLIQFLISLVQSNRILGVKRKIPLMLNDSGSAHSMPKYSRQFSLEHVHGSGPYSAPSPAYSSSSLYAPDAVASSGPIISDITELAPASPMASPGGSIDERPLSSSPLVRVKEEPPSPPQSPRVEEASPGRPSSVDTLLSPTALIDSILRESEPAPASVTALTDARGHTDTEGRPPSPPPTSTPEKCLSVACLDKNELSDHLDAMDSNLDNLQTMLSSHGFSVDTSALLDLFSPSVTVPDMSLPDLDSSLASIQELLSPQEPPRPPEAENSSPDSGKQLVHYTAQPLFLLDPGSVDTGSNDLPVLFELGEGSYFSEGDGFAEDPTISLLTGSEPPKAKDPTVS
In short: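 Reporter mRNA induction in HepG2 is measured 24 h after dosing, using transiently transfected multiplexed cis-regulated reporter units. Signal comes from capillary electrophoresis of labelled RT-PCR products, with DMSO as negative control.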

[6] = ATG_MRE_CIS: Attagene CIS-FACTORIAL HepG2 Assay for human Metal Responsive Element (MRE) (AID 2282954); conditions: HepG2 MRE cis-reporter transcription, Attagene multiplex; actives raise or lower the signal
In short: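 Multiplexed cis-reporter assay in human HepG2 liver cells, 24 h incubation with test chemical. Reporter transcripts measured by RT-PCR and capillary electrophoresis; values from bidirectional curve fitting versus DMSO.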

[7] = target: Paired box protein Pax-6 (Homo sapiens) (UniProt P26367); experiment: ATG_Pax6_CIS: Attagene CIS-FACTORIAL HepG2 Assay for human Paired Box 6 (PAX6) (AID 2282956); conditions: HepG2 CIS-FACTORIAL PAX6 reporter transcription, RNA readout; actives raise or lower the signal
Chain of Paired box protein Pax-6 (Homo sapiens) (P26367 whole entry, looked up): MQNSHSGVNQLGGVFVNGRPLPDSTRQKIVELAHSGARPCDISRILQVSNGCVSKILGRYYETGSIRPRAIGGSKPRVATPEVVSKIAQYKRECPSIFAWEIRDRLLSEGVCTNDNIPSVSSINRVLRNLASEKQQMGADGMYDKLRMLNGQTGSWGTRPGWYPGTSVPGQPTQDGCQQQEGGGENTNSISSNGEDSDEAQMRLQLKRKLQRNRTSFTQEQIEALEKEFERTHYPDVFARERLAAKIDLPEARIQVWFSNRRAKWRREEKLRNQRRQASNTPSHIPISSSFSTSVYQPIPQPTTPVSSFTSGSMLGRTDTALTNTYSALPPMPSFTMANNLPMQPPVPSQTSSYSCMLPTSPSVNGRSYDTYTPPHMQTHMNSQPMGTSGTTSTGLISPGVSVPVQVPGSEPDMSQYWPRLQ
In short: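 Readout: reporter transcript fluorescence after RT-PCR and capillary electrophoresis. Cells: HepG2, transiently transfected with cis-regulated MRTUs. Exposure 24 h. Gain or loss of signal fitted bidirectionally relative to DMSO.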

[8] = ATG_PXRE_CIS: Attagene CIS-FACTORIAL HepG2 Assay for human Pregnane X Receptor Element (PXRE) (AID 2282957); conditions: HepG2 Attagene CIS-FACTORIAL PXRE reporter, mRNA; actives raise or lower the signal
In short: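 After a 24 h chemical incubation, total RNA from transfected HepG2 cells was reverse-transcribed and reporter cDNA amplified, FAM-labeled, HpaI-digested and sized by capillary electrophoresis. DMSO served as baseline for bidirectional curve fitting.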

[9] = ATG_PPRE_CIS: Attagene CIS-FACTORIAL HepG2 Assay for human Peroxisome Proliferator-activated Response Element (PPRE) (AID 2282958); conditions: HepG2 PPRE cis-element reporter, Attagene transcription factor profiling; actives raise or lower the signal
In short: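 Cells are first transfected transiently with the multiplexed reporter library, then dosed for 24 h. Total RNA is reverse-transcribed, amplified, fluorescently end-labeled and HpaI-cut before capillary electrophoresis; activity is fitted bidirectionally against DMSO controls.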

[10] = ATG_RORE_CIS: Attagene CIS-FACTORIAL HepG2 Assay for human RAR-related Orphan Receptor Element (RORE) (AID 2282959); conditions: HepG2 Attagene cis-factorial RORE reporter, mRNA; actives raise or lower the signal
In short: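 Cells were HepG2 carrying transfected cis-regulated reporter constructs, dosed for 24 hours. Total RNA was reverse-transcribed and reporter cDNA amplified, fluorescently labeled and sized by capillary electrophoresis. Activity was fitted bidirectionally relative to DMSO.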

[11] = ATG_Sox_CIS: Attagene CIS-FACTORIAL HepG2 Assay for human SRY-box transcription factor (SOX) (AID 2282960); conditions: HepG2 Attagene cis-factorial SOX reporter, mRNA; actives raise or lower the signal
In short: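 Transient MRTU transfection of HepG2; 24 h compound incubation; TriZol RNA, oligo(dT) RT, PCR, 6-FAM primer extension, HpaI cut, CE. Bidirectional fit, DMSO = baseline.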

[12] = target: Transcription factor Sp1 (Homo sapiens) (UniProt P08047); experiment: ATG_Sp1_CIS: Attagene CIS-FACTORIAL HepG2 Assay for human Specificity Protein 1 (Sp1) (AID 2282961); conditions: HepG2 Sp1 cis-reporter transcription, actives raise or lower the signal
Chain of Transcription factor Sp1 (Homo sapiens) (P08047 whole entry, looked up): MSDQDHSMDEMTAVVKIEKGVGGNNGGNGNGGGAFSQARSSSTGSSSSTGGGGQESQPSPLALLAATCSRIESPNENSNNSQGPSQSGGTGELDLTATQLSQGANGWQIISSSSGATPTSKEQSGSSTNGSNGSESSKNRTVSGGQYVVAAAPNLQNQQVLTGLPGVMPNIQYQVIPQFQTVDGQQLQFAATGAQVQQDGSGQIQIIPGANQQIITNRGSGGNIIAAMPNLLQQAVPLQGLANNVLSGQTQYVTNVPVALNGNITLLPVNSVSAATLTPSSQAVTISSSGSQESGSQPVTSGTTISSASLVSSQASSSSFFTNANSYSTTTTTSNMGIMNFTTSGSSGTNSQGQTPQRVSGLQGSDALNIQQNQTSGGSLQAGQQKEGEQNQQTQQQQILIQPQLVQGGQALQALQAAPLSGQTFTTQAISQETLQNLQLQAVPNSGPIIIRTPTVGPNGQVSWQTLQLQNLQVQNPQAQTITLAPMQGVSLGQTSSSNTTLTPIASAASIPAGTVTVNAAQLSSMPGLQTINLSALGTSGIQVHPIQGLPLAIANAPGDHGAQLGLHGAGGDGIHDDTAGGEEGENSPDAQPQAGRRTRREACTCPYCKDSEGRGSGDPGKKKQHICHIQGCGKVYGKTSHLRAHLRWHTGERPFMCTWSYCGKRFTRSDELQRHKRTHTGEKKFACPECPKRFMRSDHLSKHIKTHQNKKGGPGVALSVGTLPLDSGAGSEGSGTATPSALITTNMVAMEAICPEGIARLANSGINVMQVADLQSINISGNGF
In short: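 Endogenous Sp1 activity was gauged in human liver HepG2 cells bearing transfected reporter units under a cis-regulating promoter. After 24 h dosing, reporter mRNA was quantified by RT-PCR with capillary electrophoresis, and activity fitted bidirectionally versus DMSO.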

[13] = ATG_SREBP_CIS: Attagene CIS-FACTORIAL HepG2 Assay for human Sterol Regulatory Element Binding (SREBP) (AID 2282962); conditions: HepG2 Attagene cis-factorial SREBP reporter, mRNA; actives raise or lower the signal
In short: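 Readout: fluorescent reporter-transcript peaks resolved by capillary electrophoresis after RT-PCR. Cells were human HepG2 carrying transfected cis-promoter reporter constructs, dosed for 24 h. Gain or loss of signal was fitted against DMSO controls.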

[14] = target: Signal transducer and activator of transcription 3 (Homo sapiens) (UniProt P40763); experiment: ATG_STAT3_CIS: Attagene CIS-FACTORIAL HepG2 Assay for human Signal Transducer and Activator of Transcription 3 (STAT3) (AID 2282963); conditions: HepG2, Attagene cis-factorial STAT3 reporter transcription; actives raise or lower the signal
Chain of Signal transducer and activator of transcription 3 (Homo sapiens) (P40763 whole entry, looked up): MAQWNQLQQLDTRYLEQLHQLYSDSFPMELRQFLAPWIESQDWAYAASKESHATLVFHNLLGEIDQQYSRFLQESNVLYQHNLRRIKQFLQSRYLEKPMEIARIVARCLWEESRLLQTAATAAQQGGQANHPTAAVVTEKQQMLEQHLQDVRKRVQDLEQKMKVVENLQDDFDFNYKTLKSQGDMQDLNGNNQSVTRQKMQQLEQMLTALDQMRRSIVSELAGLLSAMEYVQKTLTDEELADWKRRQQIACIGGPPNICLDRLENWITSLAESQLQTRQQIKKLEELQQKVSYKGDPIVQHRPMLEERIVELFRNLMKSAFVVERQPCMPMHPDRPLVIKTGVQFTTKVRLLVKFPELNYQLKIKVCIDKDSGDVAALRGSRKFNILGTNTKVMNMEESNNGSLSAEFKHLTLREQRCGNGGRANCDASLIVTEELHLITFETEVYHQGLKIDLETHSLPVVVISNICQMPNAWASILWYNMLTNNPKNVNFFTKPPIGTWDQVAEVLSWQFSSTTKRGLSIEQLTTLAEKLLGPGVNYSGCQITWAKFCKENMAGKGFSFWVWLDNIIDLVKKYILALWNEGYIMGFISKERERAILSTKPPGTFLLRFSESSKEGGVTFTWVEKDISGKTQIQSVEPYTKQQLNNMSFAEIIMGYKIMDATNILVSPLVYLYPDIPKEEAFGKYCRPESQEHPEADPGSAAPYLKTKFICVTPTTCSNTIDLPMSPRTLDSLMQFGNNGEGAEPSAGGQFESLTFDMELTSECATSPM
In short: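 Cis-factorial format: endogenous transcription factors in HepG2 drive transfected reporter units. After 24 h treatment, reporter RNA was reverse-transcribed, amplified, FAM-labelled and HpaI-digested before CE analysis; activity scored in both directions against DMSO.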

[15] = ATG_TA_CIS: Attagene CIS-FACTORIAL HepG2 Assay for human TA Basal Promoter (AID 2282964); conditions: HepG2 Attagene CIS-factorial TA basal promoter reporter; actives raise or lower the signal
In short: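 Cis-factorial format in HepG2: reporters report endogenous factors, not chimeric Gal4 fusions. After 24 h treatment, reporter transcripts were measured by RT-PCR-capillary electrophoresis fluorescence, analysed bidirectionally versus DMSO.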

[16] = ATG_TCF_b_cat_CIS: Attagene CIS-FACTORIAL HepG2 Assay for human T-Cell-Factor with beta-catenin (TCF/b-cat) (AID 2282965); conditions: HepG2 TCF/beta-catenin cis-reporter transcription, actives raise or lower the signal
In short: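 Endogenous TCF/LEF activity read as reporter transcript level via RT-PCR and capillary electrophoresis fluorescence in transfected HepG2, 24 h exposure; gain or loss of signal fitted against DMSO controls.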

[17] = ATG_TAL_CIS: Attagene CIS-FACTORIAL HepG2 Assay for human TAL Basal Promoter (AID 2282966); conditions: HepG2 Attagene cis-factorial TAL promoter reporter; actives raise or lower the signal;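 note: background control endpoint measuring basal TAL promoter reporter mRNA not a specific factor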
In short: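 Basal-promoter background-control endpoint from a multiplexed HepG2 reporter panel. Cells were exposed 24 h, then reporter mRNA was read by RT-PCR/CE fluorescence and fitted in both directions relative to DMSO.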

[18] = ATG_VDRE_CIS: Attagene CIS-FACTORIAL HepG2 Assay for human Vitamin D Receptor Element (VDRE) (AID 2282968); conditions: HepG2 VDRE cis-reporter transcription, actives raise or lower the signal
In short: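 Measures endogenous factor activity through cis-element-driven reporter transcripts in transiently transfected HepG2. Cells are treated 24 h; reporter mRNA is quantified by RT-PCR and capillary electrophoresis; fitting is bidirectional.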

[19] = ATG_PBREM_CIS: Attagene CIS-FACTORIAL HepG2 Assay for human Phenobarbital-responsive Enhancer Module (PBREM) (AID 2282955); conditions: HepG2 PBREM cis-reporter, Attagene multiplexed transcription; actives raise or lower the signal
In short: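 Fluorescence of labelled reporter cDNA fragments, resolved by capillary electrophoresis, gives mRNA induction in transfected HepG2 cells treated for 24 h; DMSO serves as negative control and baseline.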

[20] = ATG_TGFb_CIS: Attagene CIS-FACTORIAL HepG2 Assay for human Transforming Growth Factor (TGF) (AID 2282967); conditions: HepG2 Attagene CIS TGFb reporter, mRNA transcription; actives raise or lower the signal
In short: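 Multiplexed cis-reporter HepG2 system, 24 h treatment; mRNA induction read by fluorescence after RT-PCR and CE; DMSO negative control, bidirectional curve fitting.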

Measured: AC50

CCN(CC)C(=O)C(Cl)=C(C)OP(=O)(OC)OC
active: [8] 11.3 µM
not listed: [19] | [20]
inactive: all other assays above

COc1nn(C(=O)NS(=O)(=O)c2ccccc2OC(F)(F)F)c(=O)n1C
not listed: [7] | [10]
inactive: all other assays above

Cc1ccccc1OP(=O)(Oc1ccccc1)Oc1ccccc1
active: [6] 59.8 µM | [8] 0.236 µM | [13] 7.9 µM | [18] 1.25 µM
not listed: [7] | [16] | [17]
inactive: all other assays above

CCCCN(CCCC)C(=S)[S-].CCCCN(CCCC)C(=S)[S-].[Ni+2]
active: [8] 7.2 µM
not listed: [9] | [16] | [19]
inactive: all other assays above

c1ccc(-c2cccc(-c3ccccc3)c2)cc1
active: [8] 11.3 µM | [20] 56.6 µM
not listed: [9] | [18] | [19]
inactive: all other assays above

CCCCCCCCCCCCCl
not listed: [16] | [19]
inactive: all other assays above

OCC(c1ccc(Cl)cc1)c1ccc(Cl)cc1
active: [3] 55.3 µM | [4] 56.6 µM | [5] 52.8 µM | [6] 58.9 µM | [8] 8.73 µM | [12] 53.2 µM | [13] 60.9 µM | [15] 60.7 µM
not listed: [9] | [19]
inactive: all other assays above

[Cl][Sn]([c]1ccccc1)([c]1ccccc1)[c]1ccccc1
inactive: [1] | [2] | [19] | [8] | [10] | [13] | [14] | [16] | [20]
active: [3] 0.252 µM | [4] 1.62 µM | [5] 0.243 µM | [6] 0.23 µM | [9] 0.0117 µM | [11] 0.217 µM | [12] 1.66 µM | [15] 0.251 µM | [17] 1.13 µM | [18] 0.24 µM
